“And” between values parts separate entries of the source, which are not always exact repeats. Equal entries are not always repeated. The whole screen tested about 5,500 compounds, of which about 2,000 (36%) were called active. Not shown: some 18% with an inconclusive outcome. Rule as the data show it: active = normalized growth mostly below about 0.91 (no sharp cut-off); inconclusive = no clear call, values can overlap the other calls; inactive = mostly above about 0.92. Some of the results follow.
Assay: chemical genetic growth profiling, strain panel (AID 1159580);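 also: tested at 20 µM; growth read once vehicle control cultures reached saturation at 30 °C; 1 = growth at the plate median or of vehicle wells; lower values mean less growth of the strain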
Conditions: growth OD

Measured: normalized growth

COc1ccc2[nH]cc(CCN)c2c1
inactive: S. cerevisiae deletion strains, locus YJR043C, strain POL32, active compounds read low 1.02 | S. cerevisiae deletion strains, locus YJR075W, strain HOC1, active compounds read low 0.995 and 0.984 | S. cerevisiae deletion strains, locus YKL009W, strain mrt4, active compounds read low 0.94 | S. cerevisiae deletion strains, locus YKL068W, active compounds read low 0.986 | S. cerevisiae deletion strains, locus YKL085W, strain MDH1 (second series), active compounds read low 0.991 | S. cerevisiae deletion strains, locus YKL085W, strain MDH1, active compounds read low 0.991 | S. cerevisiae deletion strains, locus YKL160W, strain elf1, active compounds read low 1 | S. cerevisiae deletion strains, locus YKL190W, strain CNB1, active compounds read low 0.996 | S. cerevisiae deletion strains, locus YKR001C, strain vps1, active compounds read low 0.987 | S. cerevisiae deletion strains, locus YKR026C, strain gcn3, active compounds read low 0.988 | S. cerevisiae deletion strains, locus YKR091W, strain srl3, active compounds read low 0.996 | S. cerevisiae deletion strains, locus YLL001W, strain dnm1, active compounds read low 1 | S. cerevisiae deletion strains, locus YLL026W, active compounds read low 0.997 | S. cerevisiae deletion strains, locus YLL041C, strain sdh2, active compounds read low 0.991 | S. cerevisiae deletion strains, locus YLR027C, strain aat2, active compounds read low 1 | S. cerevisiae deletion strains, locus YLR039C, strain RIC1, active compounds read low 1.03 | S. cerevisiae deletion strains, locus YLR058C, strain SHM2, active compounds read low 0.97 | S. cerevisiae deletion strains, locus YLR102C, strain apc9, active compounds read low 0.982 | S. cerevisiae deletion strains, locus YLR221C, strain rsa3, active compounds read low 0.969 | S. cerevisiae deletion strains, locus YLR258W, strain gsy2, active compounds read low 0.997 | S. cerevisiae deletion strains, locus YLR262C, strain YPT6 (second series), active compounds read low 0.999 | S. cerevisiae deletion strains, locus YLR262C, strain YPT6, active compounds read low 0.989 | S. cerevisiae deletion strains, locus YLR268W, strain sec22, active compounds read low 1.06 | S. cerevisiae deletion strains, locus YLR320W, strain mms22, active compounds read low 0.965 | S. cerevisiae deletion strains, locus YLR330W, strain CHS5, active compounds read low 0.995 | S. cerevisiae deletion strains, locus YLR342W, strain FKS1 (second series), active compounds read low 0.991 | S. cerevisiae deletion strains, locus YLR342W, strain FKS1, active compounds read low 1.01 | S. cerevisiae deletion strains, locus YLR357W, strain rsc2, active compounds read low 0.991 | S. cerevisiae deletion strains, locus YLR370C, strain arc18, active compounds read low 0.994 | S. cerevisiae deletion strains, locus YLR371W, strain rom2, active compounds read low 0.974 | S. cerevisiae deletion strains, locus YLR384C, strain iki3, active compounds read low 0.999 | S. cerevisiae deletion strains, locus YLR418C, strain cdc73, active compounds read low 0.978 | S. cerevisiae deletion strains, locus YML016C, strain PPZ1, active compounds read low 0.984 | S. cerevisiae deletion strains, locus YML032C, strain rad52, active compounds read low 1 | S. cerevisiae deletion strains, locus YML120C, strain ndi1, active compounds read low 1.01 | S. cerevisiae deletion strains, locus YML124C, strain tub3, active compounds read low 0.984 | S. cerevisiae deletion strains, locus YMR058W, strain fet3, active compounds read low 0.988 | S. cerevisiae deletion strains, locus YMR078C, strain ctf18, active compounds read low 0.99 | S. cerevisiae deletion strains, locus YMR125W, strain sto1, active compounds read low 0.992 | S. cerevisiae deletion strains, locus YMR129W, active compounds read low 0.981 | S. cerevisiae deletion strains, locus YMR205C, strain PFK2, active compounds read low 1.02 | S. cerevisiae deletion strains, locus YMR223W, strain ubp8, active compounds read low 0.957 | S. cerevisiae deletion strains, locus YMR231W, strain pep5, active compounds read low 0.994 | S. cerevisiae deletion strains, locus YMR263W, strain SAP30, active compounds read low 0.981 and 0.985 | S. cerevisiae deletion strains, locus YMR307W, strain GAS1, active compounds read low 0.947 | S. cerevisiae deletion strains, locus YNL067W, strain RPL9B, active compounds read low 1.01 | S. cerevisiae deletion strains, locus YNL071W, strain lat1, active compounds read low 1.01 | S. cerevisiae deletion strains, locus YNL128W, strain TEP1, active compounds read low 0.975 | S. cerevisiae deletion strains, locus YNL153C, strain GIM3, active compounds read low 1 | S. cerevisiae deletion strains, locus YNL175C, strain NOP13, active compounds read low 1 | S. cerevisiae deletion strains, locus YNL197C, strain WHI3, active compounds read low 0.99 | S. cerevisiae deletion strains, locus YNL209W, strain ssb2, active compounds read low 1.01 | S. cerevisiae deletion strains, locus YNL224C, strain SQS1, active compounds read low 0.982 | S. cerevisiae deletion strains, locus YNL233W, strain BNI4, active compounds read low 1 | S. cerevisiae deletion strains, locus YNL248C, strain rpa49, active compounds read low 0.972 | S. cerevisiae deletion strains, locus YNL250W, strain rad50, active compounds read low 0.963 | S. cerevisiae deletion strains, locus YNL271C, strain bni1, active compounds read low 0.996 | S. cerevisiae deletion strains, locus YNL298W, strain CLA4, active compounds read low 0.971 | S. cerevisiae deletion strains, locus YNL307C, strain MCK1, active compounds read low 0.989 | S. cerevisiae deletion strains, locus YNL322C, strain KRE1 (second series), active compounds read low 1 | S. cerevisiae deletion strains, locus YNL322C, strain KRE1, active compounds read low 0.991 and 0.992 | S. cerevisiae deletion strains, locus YNR049C, strain mso1, active compounds read low 0.984 | S. cerevisiae deletion strains, locus YNR052C, strain pop2, active compounds read low 0.976 | S. cerevisiae deletion strains, locus YOL006C, strain TOP1, active compounds read low 1.03 | S. cerevisiae deletion strains, locus YOL012C, strain htz1 0.627 | S. cerevisiae deletion strains, locus YOL147C, strain pex11, active compounds read low 0.987 | S. cerevisiae deletion strains, locus YOR001W, strain rrp6, active compounds read low 0.931 | S. cerevisiae deletion strains, locus YOR061W, strain CKA2, active compounds read low 0.965 | S. cerevisiae deletion strains, locus YOR069W, strain VPS5, active compounds read low 0.983 | S. cerevisiae deletion strains, locus YOR070C, strain gyp1, active compounds read low 0.979 | S. cerevisiae deletion strains, locus YOR080W, strain dia2, active compounds read low 0.991 | S. cerevisiae deletion strains, locus YOR083W, strain WHI5 (second series), active compounds read low 0.99 | S. cerevisiae deletion strains, locus YOR083W, strain WHI5, active compounds read low 1.02 | S. cerevisiae deletion strains, locus YOR106W, strain vam3, active compounds read low 1.02 | S. cerevisiae deletion strains, locus YOR136W, strain idh2, active compounds read low 0.998 | S. cerevisiae deletion strains, locus YOR144C, strain elg1, active compounds read low 0.985 | S. cerevisiae deletion strains, locus YOR184W, strain ser1, active compounds read low 1.01 | S. cerevisiae deletion strains, locus YOR265W, strain rbl2, active compounds read low 0.991 | S. cerevisiae deletion strains, locus YOR270C, strain vph1, active compounds read low 0.957 | S. cerevisiae deletion strains, locus YOR290C, strain snf2, active compounds read low 1.01 | S. cerevisiae deletion strains, locus YOR316C, strain cot1, active compounds read low 0.994 | S. cerevisiae deletion strains, locus YPL051W, strain arl3, active compounds read low 1.01 | S. cerevisiae deletion strains, locus YPL055C, strain LGE1, active compounds read low 0.977 | S. cerevisiae deletion strains, locus YPL078C, strain atp4, active compounds read low 1.02 | S. cerevisiae deletion strains, locus YPL106C, strain sse1, active compounds read low 1.01 | S. cerevisiae deletion strains, locus YPL240C, strain hsp82, active compounds read low 0.995 | S. cerevisiae deletion strains, locus YPL241C, strain CIN2, active compounds read low 0.994 and 1.01 | S. cerevisiae deletion strains, locus YPR119W, strain clb2, active compounds read low 0.989 | S. cerevisiae deletion strains, locus YPR141C, strain kar3, active compounds read low 0.976 | S. cerevisiae deletion strains, locus YPR163C, strain tif3, active compounds read low 0.995 | S. cerevisiae deletion strains, locus YPR167C, strain met16, active compounds read low 0.989 | S. cerevisiae deletion strains, strain wtn01, active compounds read low 1.02 | S. cerevisiae strains, strain wild type, active compounds read low 0.984

From PubChem BioAssay AID1159580 (chemical genetic matrix, 2015)
